Experiment [1] in a line: E. coli DRC41 culture turbidity changes, primary screen, E. coli filamentation inducer project, strain DRC41, OD650, 48 h (AID 1152).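 Further: E. coli MC1000 strain DRC41 lacking acrAB efflux pump and sulA.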 The settings on record: E. coli DRC41 (acrAB sulA), higher = more signal, called active from +8 up or from −8 down.
Experiment [2] can be described thus: small-molecule binders of probe aLefty1, primary screen, biochemical, small-molecule microarray, 635/667 nm fluorescence (AID 1153).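 Further: score merges spot fluorescence with signal-to-noise ratio from the scanned slide images.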 The settings on record: higher = more signal.
Experiment [3] is described as follows: PSAC antagonists in infected red cells, primary screen, cell-based, P. falciparum Indochina, OD700, 1 h (AID 1154). The following applies: P. falciparum Indochina infected RBC osmotic lysis, higher = more signal, called active from +8 up or from −8 down.
A short description of experiment [4]: PSAC antagonists in infected red cells, primary screen, cell-based, P. falciparum Indochina, OD700, 2 h (AID 1155).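 Further: lysis reports solute entry through the parasite surface anion channel PSAC; channel blockers reduce lysis of infected cells.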 The following applies: P. falciparum Indochina infected erythrocytes, osmotic lysis OD700; higher = more signal, called active from +8 up or from −8 down.
Experiment [5] is described as follows: osmotic lysis modulators in infected erythrocytes, primary screen, PSAC antagonist project, cell-based, P. falciparum Indochina, OD700, 3 h (AID 1156). The settings on record: higher = more signal, called active from +8 up or from −8 down.
Experiment [6] can be described thus: PSAC antagonists in infected red cells, primary screen, cell-based, P. falciparum Indochina, OD700, 18 h (AID 1157). The following applies: P. falciparum Indochina infected erythrocytes, osmotic lysis OD700, 18 h; higher = more signal, called active from +8 up or from −8 down.
Experiment [7] in a line: modulators of S6 phosphorylation in cells, primary screen, cell-based, A549, cytoblot, luminescence, serum-stimulated (AID 1158).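 Further: serum-stimulated A549 lung adenocarcinoma cells; signal is phosphorylated S6 detected by cytoblot immunostaining with HRP secondary.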 The settings on record: A549 phospho-S6 cytoblot, 5 h, higher = more signal.
For experiment [8], the target named is NADPH oxidase 2 (Homo sapiens) (UniProt P04839). Briefly: NOX2-dependent H2O2 signal modulators, primary screen, NOX inhibitor project, cell-based, HEK293-NOX2, PMA-stimulated, Amplex Red fluorescence (AID 1159). Further: test concentration not given here. The following applies: 45 min, higher = more signal, called active from +8 up or from −8 down.
Sequence of NADPH oxidase 2 (Homo sapiens) (P04839 whole entry, looked up): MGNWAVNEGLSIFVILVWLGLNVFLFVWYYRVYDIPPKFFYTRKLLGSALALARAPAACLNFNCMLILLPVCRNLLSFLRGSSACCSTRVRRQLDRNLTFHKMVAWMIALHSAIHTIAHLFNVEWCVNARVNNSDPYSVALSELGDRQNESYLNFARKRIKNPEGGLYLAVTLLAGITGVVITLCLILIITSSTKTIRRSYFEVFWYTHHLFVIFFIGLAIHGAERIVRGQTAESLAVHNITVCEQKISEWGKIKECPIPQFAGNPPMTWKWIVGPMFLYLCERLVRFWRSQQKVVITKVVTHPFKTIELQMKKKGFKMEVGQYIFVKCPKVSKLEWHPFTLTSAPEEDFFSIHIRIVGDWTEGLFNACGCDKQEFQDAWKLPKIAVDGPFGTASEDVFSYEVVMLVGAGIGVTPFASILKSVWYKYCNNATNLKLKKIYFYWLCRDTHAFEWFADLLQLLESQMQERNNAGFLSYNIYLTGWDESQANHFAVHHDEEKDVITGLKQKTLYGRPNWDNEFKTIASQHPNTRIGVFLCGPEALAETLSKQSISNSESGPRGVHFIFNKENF
For experiment [9], the target named is NADPH oxidase 4 (Homo sapiens) (UniProt Q9NPH5). The experiment can be described thus: NOX4-dependent H2O2 signal modulators, primary screen, NOX inhibitor project, cell-based, HEK293-NOX4, tetracycline-induced, Amplex Red fluorescence (AID 1160). The settings on record: 45 min, higher = more signal, called active from +8 up or from −8 down.
Sequence of NADPH oxidase 4 (Homo sapiens) (Q9NPH5 whole entry, looked up): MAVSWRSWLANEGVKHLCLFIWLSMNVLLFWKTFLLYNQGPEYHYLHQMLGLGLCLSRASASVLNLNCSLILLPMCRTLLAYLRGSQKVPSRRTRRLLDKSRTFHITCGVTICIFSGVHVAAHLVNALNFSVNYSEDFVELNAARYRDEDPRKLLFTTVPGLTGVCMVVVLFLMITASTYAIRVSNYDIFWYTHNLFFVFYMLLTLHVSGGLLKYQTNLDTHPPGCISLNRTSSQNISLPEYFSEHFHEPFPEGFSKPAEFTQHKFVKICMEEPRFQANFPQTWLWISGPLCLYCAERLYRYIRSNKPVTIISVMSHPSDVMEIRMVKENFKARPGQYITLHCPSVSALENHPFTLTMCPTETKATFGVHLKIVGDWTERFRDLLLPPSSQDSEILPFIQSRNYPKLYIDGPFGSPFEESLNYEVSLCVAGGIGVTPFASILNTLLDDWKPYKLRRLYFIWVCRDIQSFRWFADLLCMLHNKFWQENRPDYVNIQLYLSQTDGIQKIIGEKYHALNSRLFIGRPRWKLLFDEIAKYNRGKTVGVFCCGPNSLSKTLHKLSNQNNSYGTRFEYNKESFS
Experiment [10] concerns the target NADPH oxidase 5 (Homo sapiens) (UniProt Q96PH1). Briefly: NOX5-dependent H2O2 signal modulators, primary screen, NOX inhibitor project, cell-based, HEK293-NOX5, Amplex Red fluorescence (AID 1161). The settings on record: HEK293-NOX5, ionomycin, 45 min, higher = more signal.

Each structure is given as a SMILES string. Activity calls are given as the source filed them.

Sequence of NADPH oxidase 5 (Homo sapiens) (Q96PH1 whole entry, looked up): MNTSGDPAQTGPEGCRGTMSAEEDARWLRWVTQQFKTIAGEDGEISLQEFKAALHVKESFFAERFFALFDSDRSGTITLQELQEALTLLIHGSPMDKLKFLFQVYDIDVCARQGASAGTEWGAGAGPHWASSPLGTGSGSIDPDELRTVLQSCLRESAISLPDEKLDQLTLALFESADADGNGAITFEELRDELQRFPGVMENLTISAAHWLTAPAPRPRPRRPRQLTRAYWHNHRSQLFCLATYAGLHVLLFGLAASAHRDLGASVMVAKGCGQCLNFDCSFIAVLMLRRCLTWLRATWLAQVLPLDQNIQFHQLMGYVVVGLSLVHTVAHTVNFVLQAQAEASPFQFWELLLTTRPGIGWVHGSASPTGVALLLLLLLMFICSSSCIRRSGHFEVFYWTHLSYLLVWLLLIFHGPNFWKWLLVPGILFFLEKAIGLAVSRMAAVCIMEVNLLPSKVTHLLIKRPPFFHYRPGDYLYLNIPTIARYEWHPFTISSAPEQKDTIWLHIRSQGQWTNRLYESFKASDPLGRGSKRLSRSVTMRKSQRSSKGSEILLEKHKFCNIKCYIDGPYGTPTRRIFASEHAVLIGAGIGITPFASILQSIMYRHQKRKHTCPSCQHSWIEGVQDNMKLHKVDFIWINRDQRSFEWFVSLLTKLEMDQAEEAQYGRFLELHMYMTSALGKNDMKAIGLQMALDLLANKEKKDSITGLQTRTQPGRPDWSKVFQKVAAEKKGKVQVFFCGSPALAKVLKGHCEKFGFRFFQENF

For the compound `COc1ccc([Si](C)(C)[C@H]2[C@H](CCn3cc([C@H](O)c4ccccc4)nn3)O[C@@]3(C(=O)N(C)c4ccccc43)[C@@H]2C)cc1`, the z-score in experiment [1] is 0.294 (inactive); in experiment [3], 5.08 (inactive); in [4] it was 1.5 (inactive); in experiment [5] it was 0.56 (inactive); in experiment [6], 0.866 (inactive); in [7], 0.334. Moreover, the z-score in [8] was -0.0243 (inactive); in [9], 0.0296 (inactive); in experiment [10] it was -1.24. The compound also registered a composite z-score in [2] of 0.573.

On to `COc1cc2c(cc1O)C=[N+](Cc1cc3c(cc1Br)OCO3)CC2`, for which the z-score is -0.167 (inactive) in experiment [1]; 3 (inactive) in [3]; 0.472 (inactive) in experiment [4]; 2.26 (inactive) in experiment [5]; 0.154 (inactive) in experiment [6]; -0.273 in experiment [7]. Further, the z-score in experiment [8] was -3.59 (inactive); in experiment [9], -2.72 (inactive); in experiment [10], -3.37. Besides, in experiment [2], the composite z-score is -0.237.

Regarding `CCCC[C@H]1C[C@@H]1[C@@H]1N(P(=O)(c2ccccc2)c2ccccc2)C[C@@](O)(c2ccccc2)CC12CC2`, the z-score in experiment [1] was -1.84 (inactive); in experiment [3], 2.07 (inactive); in experiment [4], 1.07 (inactive); in experiment [5], 0.425 (inactive); in [6], 1.55 (inactive); in [7], -0.443. For the same compound, the z-score in experiment [8] was -0.476 (inactive); in experiment [9] it was -0.925 (inactive); in experiment [10], -2.1. Further, the composite z-score in experiment [2] stood at 0.404.

In the case of `C=CCN1C(=O)[C@]2(O[C@H](CCO)[C@@H]([Si](C)(C)c3ccc(OC)cc3)[C@@H]2C)c2cc(N(C=O)c3ccccc3)ccc21`, the z-score in [1] is 0.35 (inactive); in experiment [3], 9.23 (active); in experiment [4] it was 3.66 (inactive); in experiment [5], -0.452 (inactive); in [6], 2.29 (inactive); in experiment [7] it was 1.53. For the same compound, the figures for the z-score in [8], in [9] and in experiment [10] were 0.474 (inactive), 0.446 (inactive) and 0.327, respectively. In addition, in experiment [2], the composite z-score was 0.0774.

For the compound `O=C1OCC=C[C@H]2OC34C=CCN(CCN5CCOCC5)C(=O)[C@H]3N(CCO)C(=O)[C@@H]4[C@@H]12` (stereo not given in full), the z-score in experiment [1] was -0.738 (inactive); in [3] it was 0.418 (inactive); in [4], 0.009 (inactive); in experiment [5], -0.392 (inactive); in experiment [6], 0.33 (inactive); in experiment [7], -0.822. Also, the z-score in experiment [8] was 1.4 (inactive); in [9], 0.628 (inactive); in experiment [10] it was 1.72. This compound showed a composite z-score in experiment [2] of -0.279.

On to `COC(=O)[C@@]1(Cc2ccccc2)[C@H]2c3cc(C(=O)N4CCCC4)n(Cc4c(CO)[nH]cc(C)c4=O)c3C[C@H]2CN1C(=O)c1ccccc1`, for which the z-score in experiment [1] was -1.73 (inactive); in experiment [3], 0.315 (inactive); in experiment [4], 0.32 (inactive); in experiment [5] it was 1.27 (inactive); in experiment [6], 0.397 (inactive); in experiment [7] it was -0.289. Moreover, the z-score was 0.562 (inactive) in experiment [8], -0.976 (inactive) in [9] and -2.9 in [10]. The same compound showed a composite z-score in [2] of -0.0971.

For the compound `O=C(O)[C@H]1C[C@H]2C(=O)N3CCC[C@H]3C(=O)N2[C@H]1c1ccc(O)cc1`, the z-score in [1] is 0.852 (inactive); in [3], 1.9 (inactive); in experiment [4], 0.0196 (inactive); in experiment [5], -6.59 (inactive); in experiment [6], 0.104 (inactive); in experiment [7] it was -0.275. Further, the z-score is 0.583 (inactive) in experiment [8], 0.16 (inactive) in [9] and 0.932 in [10]. This compound gave a composite z-score in experiment [2] of -0.121.

As to `NC(=O)N1C(=O)C2C(C1=O)C1C=C(CCCO)C2C(C2CC2)N1Cc1cc2c(cc1Br)OCO2` (stereo not given), the z-score in experiment [1] is -0.766 (inactive); in experiment [3] it was 4.92 (inactive); in experiment [4] it was 0.494 (inactive); in experiment [5], -0.23 (inactive); in experiment [6], 0.357 (inactive); in experiment [7], 0.415. Moreover, the z-score in [8] was 0.334 (inactive); in [9], -0.381 (inactive); in experiment [10], -0.344. In experiment [2], this compound returned a composite z-score of 0.19.

In the case of `O=C1C2C=CC(C(O)C=Cc3ccc([N+](=O)[O-])cc3)N(Nc3ccccc3F)C2C(=O)N1c1ccccc1` (stereo not given), the z-score is -1.37 (inactive) in experiment [1]; 13.1 (active) in experiment [3]; 3.11 (inactive) in [4]; 0.105 (inactive) in [5]; 1.59 (inactive) in [6]; -0.832 in experiment [7]. For the same compound, the z-score in experiment [8] was -1.43 (inactive); in experiment [9] it was -3.02 (inactive); in experiment [10], -3.26. In experiment [2], the composite z-score is 0.329.

Turning to `COc1cc2c(cc1OC)CN(C(=O)[C@H]1[C@@H]3C(=O)O[C@@H](c4ccccc4)[C@@H](c4ccccc4)N3[C@@H](c3ccccc3OCCO)[C@]13C(=O)Nc1ccc(C#CCCO)cc13)CC2`, the z-score in [1] is -0.667 (inactive); in experiment [3] it was 3.11 (inactive); in [4], 1.89 (inactive); in experiment [5] it was 1.89 (inactive); in experiment [6], 0.835 (inactive); in [7], -0.482. The z-score in [8] is 1.44 (inactive); in experiment [9], 1.26 (inactive); in experiment [10], 0.819. This compound also came in with a composite z-score in experiment [2] of 0.112.

(Values after PubChem BioAssay.)
